HCV inhibitor: inhibitors of hepatitis C virus infection. Huh7.5.1 HCVcc-Cre infection, luciferase reporter, 44 h. Potency, µM (top dose mostly 41.8 µM), for the others: top-dose activity change, negative = inhibition, hits mostly inhibitors. actives 3.4% (n = 340,000); further: potency means the concentration at half of the fitted maximal effect
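A cell-based infection assay in which seeded cells (1,000 per well) receive test compound after 4 h, are inoculated with HCVcc-Cre at approximately 0.5 moi, and are incubated 44 h before luminescence detection.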
VACV Venus inh: inhibitors of vaccinia virus (Venus reporter). Vaccinia virus Venus reporter expression, fluorescence. Potency, µM (series often up to 36.5 µM), inactives show at the highest dose activity change, negative = inhibition, hits mostly inhibitors. actives 0.46% (n = 330,000); calls by dose curve; tested in A549 cells; further: potency means the concentration at half of the fitted maximal effect; nearly all actives have a fitted effect of over 30% in size
FMDV antiviral: blocks foot and mouth disease virus; FMDV antiviral cell-based qHTS; Potency, µM (series often up to 57.9 µM), inactives show at the highest dose activity change, negative = inhibition, most hits filed as inhibitors; actives 1.2% (n = 410,000); calls by dose curve; tested in HEK293T cells; further: read-out not given here; potency means the concentration at half of the fitted maximal effect; nearly all actives have a fitted effect of over 45% in size
HCMV inh: human cytomegalovirus inhibition; activity change, negative = inhibition, % at 57.5 µM; actives 4.5% (n = 410,000); HFF cells, HCMV-luciferase reporter, 72 h; hits give low values; in the data active means activity change below about -60%; inconclusive means no clear call, values can overlap the other calls; inactive means above about -39%
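Compounds were evaluated in HFFs infected with an HCMV luciferase reporter virus (MOI 1 PFU/cell). Luciferase in lysates collected 72 h post infection served as the replication measure.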
FBPA Giardia inh: Giardia lamblia aldolase inhibition; AID 2451; actives 0.71% (n = 290,000); A8B2U2; purified Giardia FBPA; Potency, µM (titrated, usually from 59.6 µM), without a hit: top-dose activity, negative = inhibition, most hits filed as inhibitors; further: potency means the concentration at half of the fitted maximal effect; nearly all actives have a fitted effect of over 55% in size
Target sequence (A8B2U2 whole entry, looked up): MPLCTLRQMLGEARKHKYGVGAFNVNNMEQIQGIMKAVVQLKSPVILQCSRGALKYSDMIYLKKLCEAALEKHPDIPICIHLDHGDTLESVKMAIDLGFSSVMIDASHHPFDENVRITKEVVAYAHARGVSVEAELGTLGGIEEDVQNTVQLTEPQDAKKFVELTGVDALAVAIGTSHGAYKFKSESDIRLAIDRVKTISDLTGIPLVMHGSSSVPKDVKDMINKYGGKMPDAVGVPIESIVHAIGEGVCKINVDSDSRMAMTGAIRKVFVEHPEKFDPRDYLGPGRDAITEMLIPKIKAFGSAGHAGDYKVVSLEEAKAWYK
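Giardia FBPA (40 nM reagent) was preincubated 10 min at RT with compound (up to 57.5 uM final), then substrate plus GAPDH/TPI/NAD/arsenate coupling system with diaphorase/resazurin was added; resorufin fluorescence (525/598 nm) was read after 20 min.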
Vaccinia mCherry: vaccinia inhibition (mCherry reporter). Vaccinia virus mCherry reporter infection, fluorescence. Potency, µM (series often up to 36.5 µM), without a hit: top-dose activity change, negative = inhibition, most hits filed as inhibitors. actives 0.63% (n = 310,000); calls by dose curve; tested in A549 cells; further: potency means the concentration at half of the fitted maximal effect; nearly all actives have a fitted effect of over 35% in size
Active calls of the source: *; i = inactive; ? = inconclusive; · = no result given; [ ] = another dose, or the depositor's remark. Hits are enriched below; roughly 7.5% of the tested compounds scored in any of these assays. Unless noted, the call rests on the fitted dose curve; in most records, active means well fitted curve in the direction sought with a large enough effect; inconclusive means small, poorly fitted or top-dose-only effect, or another doubt; inactive means no such curve, though single readings can be large; an effect the other way counts as inactive or inconclusive. On the % scale 0 is the no-effect control and ±100 the full control effect.

SMILES	HCV inhibitor	VACV Venus inh	FMDV antiviral	HCMV inh	FBPA Giardia inh	Vaccinia mCherry
COc1cccc(-c2nn(C)c3sc(C(=O)Nc4ccc5c(c4)OCCO5)cc23)c1	3.2µM*	-1%	26%	·	-5%	-16%
COc1ccc2c(c1)c1c(c(=O)n(-c3cccc(Cl)c3)c(=O)n1CC(=O)NCC1CCCO1)n2C (stereo not given)	·	-7%	-14%	-1	·	-4%
COc1ccccc1N1CCN(C(=O)COc2cc(C)ccc2C)CC1	-1%	-3%	-24%	-3	-1%	-14%
Cc1cc(C)n(/C(=C\N(C)C)C(=O)c2ccc(Cl)cc2)n1	13%	-8%	11%	-61*	0%	-12%
COc1ccccc1CN1CCOc2ccc(C(C)(O)COc3ccccc3)cc2C1 (stereo not given)	·	-10%	-6%	·	·	-15%
O=C(O)c1cc(-c2ccc(-c3ccc(F)cc3)o2)nc2ccccc12	24%	·	29%	63	20µM*	·
CCOC(=O)C1CCN(C(=O)c2cccc(N3C(=O)NC4CC3(C)Oc3ccc(C)cc34)c2)CC1 (stereo not given)	-11%	-11%	8%	-24	·	-21%
Cn1c(-c2ccc(F)cc2)cnc1NCc1ccc(F)cc1F	5%	·	21%	17	-25%	·
COc1ccc(Cl)cc1NC(=O)c1nnn(CC(=O)Nc2ccc(C)c(C)c2)c1N	7%	-5%[7.34 µM]	2%	-36	2%	-17%[7.34 µM]
CCN1CCN(c2cc(C(C)(C)C)nc3c(-c4ccccc4)c(C)nn23)CC1	4µM*	-14%	-8%	-75*	-1%	-25%
CCN(CC)c1ccc(NC(=S)Nc2ccc(F)cc2)cc1	11µM*	-6%	15%	47	?	-13%
Cc1cc2c(nc1C)CCCCN2C[C@H](O)CN1CCCc2nc(-c3ccc(Br)cc3)ccc21	·	·	·	·	-4%[12.9 µM]	·
N#Cc1c(C(F)(F)F)cc(-c2cccs2)nc1SCC(=O)Nc1ccc(Cl)cc1	·	-28%	?	-92*	·	?
N#Cc1nc(-c2cccc3ccccc23)oc1NCCN1CCCCC1	11µM*	·	5%	89	-1%	·
Cc1ccc(NC(=O)NCCc2c(C)nn(C)c2C)c(Cl)c1	·	-2%	15%	-18	·	-11%
CC(C)N(CCCNC(=O)C1CCN(C(=O)c2cc3sccc3n2C)CC1)Cc1ccccc1	?	·	-5%	·	·	·
Cc1nn(C)c(C)c1/C=C(/C(=O)C(C)(C)C)n1cncn1	-8%	-1%	-15%	-98*	3%	-14%
COc1ccc(N2CCN(C(=O)CSc3ncnc4c3cnn4-c3ccccc3C)CC2)cc1	2%	-15%	?	-15	-17%	·
CCc1ccc(C(=O)CCC(=O)Nc2cccc(S(=O)(=O)N3CCCCC3)c2)cc1	10µM*	?	-5%	-29	·	?
COc1ccccc1S(=O)(=O)Cc1ccc(C(=O)N2CCN(c3cccc(Cl)c3)CC2)o1	13µM*	·	18µM*	-67*	2%	·
CNC(=O)C(=O)NCCN1CCN(C(=O)c2ccc([N+](=O)[O-])cc2)CC1	13%	-3%	-9%	33	3%	-9%
Cc1cc(C)c(S(=O)(=O)/N=C2/C=C(SCC(=O)O)C(=O)c3ccccc32)cc1C	?	10%	-24%	·	16µM*	-13%
O=C(COC(=O)C1=COCCO1)Nc1ccc(OC(F)F)cc1	1%	-3%	34%	25	-2%	-11%
O=P(CCCCCCCCCP(=O)(c1ccccc1)c1ccccc1)(c1ccccc1)c1ccccc1	14µM*	16µM*	?	-35	8%	?
Cc1nc2ccc(Cl)cc2nc(C)/c1=N\O	11%	-1%	0%	43	14µM*	·
NC(N)=N/N=C/c1ccc(OCc2ccc(Cl)cc2)cc1	?	?	-16%	15	2%	-29%
COc1cc(OC)c(C(=O)/C=C/c2ccc(OCc3ccccc3)c(OC)c2)c(OC)c1	?	?	?	?	-4%	?
O=C(NCc1n[nH]c(=S)n1-c1ccccc1Cl)c1ccc(S(=O)(=O)N2CCCCC2)cc1	9%	2%	24%	-34	-13%	-16%
CCCCOc1ncnc2c1[nH]c1ccccc12	4.5µM*	?	?	-28	10%	-29%
O=C(COC(=O)c1ccccc1Br)Nc1ccc2[nH]c(=O)[nH]c2c1	14%	-17%	0%	-31	·	-8%
